An excerpt weighted towards active compounds, which were near 18% of everything screened.
Six1-Eya2 blk: qHTS Assay for Inhibitors of the Six1/Eya2 Interaction; AlphaScreen GST-Six1/His-Eya2 binding, biochemical; active compounds read low; activity change, % (concentration not given with the values); Homeobox protein SIX1 (Homo sapiens) + Protein phosphatase EYA2 (Homo sapiens), …; 0.56% of 360,000 active; in the data active = activity change below about -65%; inconclusive = mostly about -30% to -63%
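Six1/Eya2 binding was read as AlphaScreen signal after compounds were pinned into GST-Six1 plus His-tagged Eya2 (5X stock 250/500 nM) in pH 8.0 Tris/NaCl/TCEP buffer, beads added, then incubated 1 h, 37 C, dark.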
TDP1 cell noCPT: qHTS for Inhibitors of human tyrosyl-DNA phosphodiesterase 1 (TDP1): qHTS in cells in absence of CPT | DT40 Tdp1-/- hTDP1 cells, no CPT, ATP luminescence, 48 h | 15% of 420,000 active | Potency, µM (top dose mostly 46.2 µM), hits mostly inhibitors; note: nearly all actives have a fitted effect of over 55% in size
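Chicken DT40 Tdp1-/- cells stably complemented with human TDP1 were seeded at 400 cells/well with DMSO in place of 20 nM camptothecin. After compound pinning, cells grew at least 48 hr at 37 °C; viability read by CellTiter-Glo luminescence.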
DT40 TDP1 CPT: qHTS for Inhibitors of human tyrosyl-DNA phosphodiesterase 1 (TDP1): qHTS in cells in presence of CPT; chicken DT40 Tdp1-/-;hTDP1 cells + 20 nM CPT, ATP luminescence, 48 h; Potency, µM (titrated, usually from 46.2 µM), actives largely listed as inhibitors; 12% of 420,000 active; AID 686979, 2013; note: nearly all actives have a fitted effect of over 55% in size
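Cell growth measured by CellTiter-Glo luminescence after a minimum 48 h, 37 C compound exposure with 20 nM CPT in Tdp1-knockout DT40 cells stably expressing hTDP1, seeded 400/well; qHTS titration format.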
CtBP-E1A blk: qHTS Assay for Inhibitors of the CtBP/E1A Interaction; 0.49% of 340,000 active; CtBP / adenovirus E1A interaction (AlphaScreen); AID 651724, 2012; AlphaScreen GST-E1A/His-CtBP binding, 1536-well; active compounds read low; activity change, % (concentration not given with the values); in the data active = activity change below about -65%; inconclusive = mostly about -30% to -63%
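GST-E1A and His-tagged CtBP (125 nM each as 5X stock) were preincubated with pin-transferred compound for 2 h at 37 °C in the dark, then glutathione donor and nickel acceptor beads were added for 1 h before AlphaScreen reading.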
IL1B secr inh: qHTS for Inhibitors of Inflammasome Signaling: IL-1-beta AlphaLISA Primary Screen; THP-1 LPS/ATP IL-1B secretion, AlphaLISA, 16 h; active compounds read low; activity change, % at 57.5 µM; 4.7% of 360,000 active; AID 743279, 2014; in the data active = activity change below about -50%; inconclusive = mostly about -30% to -49%
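Secreted IL-1B measured by AlphaLISA bead assay after 16 h compound exposure of THP-1 cells; compounds (final up to 57.5 uM) added 1 h before LPS (250 ng/mL) and ATP (1.25 mM) stimulation; lower signal means less secretion.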
TDP1 block: qHTS Assay for Inhibitors of Tyrosyl-DNA Phosphodiesterase (TDP1); Tyrosyl-DNA phosphodiesterase 1 (Homo sapiens), Q9NUW8; recombinant TDP1, AlphaScreen DNA substrate cleavage; Potency, µM (titrated, usually from 130 µM), hits mostly inhibitors; 0.28% of 350,000 active; AID 485290, 2010; note: nearly all actives have a fitted effect of over 40% in size
Target sequence (Q9NUW8 whole entry, looked up): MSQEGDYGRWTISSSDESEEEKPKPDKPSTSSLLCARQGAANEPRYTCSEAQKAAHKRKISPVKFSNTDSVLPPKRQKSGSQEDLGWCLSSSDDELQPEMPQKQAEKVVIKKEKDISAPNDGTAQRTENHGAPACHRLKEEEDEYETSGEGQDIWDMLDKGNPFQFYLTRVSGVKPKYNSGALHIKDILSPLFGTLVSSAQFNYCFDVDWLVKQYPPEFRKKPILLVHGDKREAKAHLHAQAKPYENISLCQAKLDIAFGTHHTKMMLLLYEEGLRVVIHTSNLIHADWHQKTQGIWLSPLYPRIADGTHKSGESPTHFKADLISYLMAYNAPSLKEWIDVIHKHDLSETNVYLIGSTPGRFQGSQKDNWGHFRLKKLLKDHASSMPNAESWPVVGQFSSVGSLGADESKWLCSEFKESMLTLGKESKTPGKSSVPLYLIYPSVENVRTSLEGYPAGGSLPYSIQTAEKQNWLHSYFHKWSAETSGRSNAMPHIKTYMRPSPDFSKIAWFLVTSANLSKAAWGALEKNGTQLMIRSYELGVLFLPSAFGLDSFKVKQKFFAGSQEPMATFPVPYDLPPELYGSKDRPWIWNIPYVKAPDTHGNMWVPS
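Recombinant E. coli-expressed Tdp1 (1 nM) preincubated with compound 15 min at RT, then 5'-biotin/3'-phosphotyrosine-FITC DNA substrate (15 nM) added for 5 min. AlphaScreen beads (10 ug/ml) added, 10 min RT; tyrosine-FITC cleavage read as signal loss.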
Hits are given with their value; – = inactive; ? = inconclusive; · = no result given; ! = a repeat was not active. Unless noted, calls come from the whole dose curve; as a rule, active = well fitted curve in the direction sought with a large enough effect; inconclusive = small, poorly fitted or top-dose-only effect, or another doubt; inactive = no such curve, though single readings can be large; an effect the other way counts as inactive or inconclusive.

SMILES	Six1-Eya2 blk	TDP1 cell noCPT	DT40 TDP1 CPT	CtBP-E1A blk	IL1B secr inh	TDP1 block
Cc1cccc(OCc2nc(CC(=O)Nc3ccc(C)c(C)c3)cs2)c1	·	18µM	?	·	·	–
O=C(NC1CCCCC1)c1cccc2c1C(=O)c1ccc(N3CCC(Cc4ccccc4)CC3)cc1S2(=O)=O	–	–	?	·	–	–
COc1cccc(/C=C/c2ccnc3ccccc23)c1OC	·	11µM	?	·	·	·
O=C(NCc1ccccn1)c1ccc(Cn2c(=S)[nH]c3ccc(Br)cc3c2=O)cc1	–	6.51µM	?	–	–	–
COc1ccccc1N(CC1CO1)S(=O)(=O)c1ccccc1 (stereo not given)	–	?	?	–	–	·
CC(=O)Oc1cccc(N2C(=O)c3ccccc3C2=O)c1	–	–	–	–	–	–
O=C(NCCc1ccccc1)C(=O)N/N=C/c1ccc2c(c1)OCO2	–	21µM	23µM	–	–	–
COC(=O)COc1ccc2c(-c3ccc(OC)cc3)cc(=O)oc2c1	–	–	0.41µM	–	–	–
CC(C)(C)NC(=O)NC(=O)COC(=O)COc1ccc(Cl)cc1Cl	–	?	18µM	–	–	–
CC(C)c1nc(N2CCOCC2)c(C#N)c2c1CCCC2	–	–	–	–	–	–
COc1ccc(-c2nc(CSCC(=O)NCCC3=CCCCC3)c(C)o2)cc1OC	–	?	?	–	–	–
COc1cccc(OC)c1C(=O)Nc1sc2c(c1C#N)CCC2	–	–	–	–	–	·
CCCc1nnc(NC(=O)c2ccc(S(=O)(=O)N(C)c3ccccc3OC)cc2)s1	–	?	–	–	–	–
CCOc1cc(/C=C/C(=O)c2ccc(OC)c(CN3CCOCC3)c2)cc(Br)c1O	–	?	?	–	-96.1	·
Cc1cccc(-n2cnc3cc(C(=O)N4CCc5ccccc54)ccc32)c1	–	?	–	–	-77.0	–
COc1ccccc1Cn1c(=S)[nH]c2cc(C(=O)N3CC(C)CC(C)C3)ccc2c1=O (stereo not given)	–	?	?	–	?	·
CCOC(=O)Cn1c(C(=O)OCC)cc2sccc21	–	–	–	–	–	–
COc1cccc(C2=CC(c3ccccc3)n3nnnc3N2)c1 (stereo not given)	–	3.66µM	5.8µM	–	–	–
CCOc1cccc(C(=O)Nc2ccncc2)c1	–	?	23.1µM	–	–	–
CCc1nc(N2CCN(C(=O)c3ccccc3)CC2)c2c3c(sc2n1)CCCC3	–	23µM	?	–	-78	–
CC(C)c1ccc(NC(=O)c2cc(-c3cc(F)ccc3OCC3CCCO3)n[nH]2)cc1 (stereo not given)	–	?	?	–	–	·
CCc1nnc2c(N3CCN(c4cccc(C(F)(F)F)c4)CC3)nc3ccccc3n12	·	21µM	21µM	·	·	–
CCN(C(=O)CCc1nc(-c2ccccc2F)no1)c1cc(OC)ccc1OC	–	?	23.1µM	–	–	–
O=C(CSc1nnc(-c2ccccc2F)o1)OCc1ccccc1	–	–	–	–	–	–
Nc1nc(=S)c2ncn([C@@H]3O[C@H](CO)[C@@H](O)[C@H]3O)c2[nH]1	–	1.84µM	1.64µM	–	–	·
SMILES	Six1-Eya2 blk	TDP1 cell noCPT	DT40 TDP1 CPT	CtBP-E1A blk	IL1B secr inh	TDP1 block
Cc1ccc(OCCN(C)C(=O)c2cc(COc3ccc(F)cc3F)on2)cc1	–	–	–	–	–	–
COc1ccc(CCNc2nc(-c3ccc(OC)c(OC)c3)cc(C(F)(F)F)n2)cc1OC	·	?	18µM	·	·	–
Cc1cc(O)ccc1NC(=S)NC(=O)c1cncc(Br)c1	–	16.4µM	14.6µM	·	–	·
COc1ccccc1NS(=O)(=O)c1cc(NC(=O)CNC(=O)c2ccccc2)ccc1C	?	–	–	?	–	–
Cc1ccc(OCC(O)CNCc2ccccc2)cc1C (stereo not given)	–	?	?	–	?	–
CCOc1ccc2oc(C(=O)NC3CCN(Cc4ccccc4)CC3)c(C)c2c1	–	5.2µM	3.7µM	–	-64	–
CCn1c(-c2cc(-c3ccccc3)sc2N)n[nH]c1=S	–	8.2µM	?	–	–	–
O=C(CCc1ccccc1)N[C@@H]1c2ccccc2CC[C@H]1OCc1ccccc1	–	12µM	?	–	–	–
O=C(N/N=C/c1ccncc1)c1cc2ccccc2o1	–	–	–	–	-52	–
Cc1ccc(CCNC(=O)CN2C(=O)COc3ccc(S(=O)(=O)N4CCCCCC4)cc32)cc1	·	16.4µM	16.4µM	·	·	–
CC(=O)c1ccc(S(=O)(=O)N2CCN(c3nc(-c4cccs4)nc4ccccc34)CC2)cc1	·	?	–	·	·	–
O=C(Nc1ccnc(=O)[nH]1)c1sc2ccccc2c1Cl	–	–	15µM	–	–	·
COC(=O)c1ccc(NS(=O)(=O)c2ccc3c(c2)oc(=O)n3C)cc1	–	–	–	–	–	–
Cc1cccc(N/N=C2/COC(C)(C)CC2=O)c1	–	–	–	·	–	–
COc1ccc(C(C(=O)NC2CCCCC2)N(C(=O)Cc2c[nH]c3ccccc23)c2ccccc2C)cc1OC (stereo not given)	–	20.6µM	?	–	-60.5	–
N=c1c2c(-c3ccccc3)c(-c3ccccc3)n(Cc3ccco3)c2ncn1Cc1ccccc1	–	–	–	–	–	–
C/C(=N\NC(=O)c1ccc(NS(=O)(=O)c2cccs2)cc1)c1ccc(C(C)(C)C)cc1	–	9.2µM	7.31µM	–	–	–
CCCc1cc(=O)oc2cc(OCC(=O)NCCN3CCOCC3)c(Cl)cc12	–	16µM	23µM	–	–	·
CN(C)C=NC(=O)c1cc(C(=O)c2ccc(C(C)(C)C)cc2)c[nH]1	–	–	?	–	–	–
COc1ccc(C(C)=O)cc1CC(=O)NCCCn1ccnc1	–	–	–	–	–	–
O=C(C1CCN(C2CCN(Cc3ccc4c(c3)CCO4)CC2)CC1)N1CCCC1	–	–	–	–	–	–
CC(C)CC(NC(=O)C1CCC(C)CC1)C(=O)NCc1ccccn1 (stereo not given)	–	?	–	–	–	–
CC1(C)N=C(N)N=C(N)N1c1cccc(CN)c1	–	?	–	–	–	–
O=C(Nc1cccc([N+](=O)[O-])c1)NN1CCCCCC1	–	18.4µM	?	–	?	·
CN1CCN(c2nc(-c3ccccn3)nc3ccccc23)CC1	?	?	?	?	–	–

Bioassay records from PubChem.
